Measurements published in PubChem BioAssay AID2283109 (EPA ToxCast).
Activity calls are given as the source filed them. Rule for the calls: active = hit-call score of the fitted dose curve at least 0.9, where 1 is the maximum; inactive = score below 0.9.

molecular target: human CYP3A5, CYP3A5 (gene 1577) (UniProt P20815); experiment: NVS_ADME_hCYP3A5: NovaScreen (NVS) CYP450-related Enzyme Activity (ADME) Assay for human CYP3A5
Protocol: NVS_ADME_hCYP3A5 is a biochemical, single-readout assay that uses extracted gene-proteins in a cell-free assay. Measurements were taken 0.5 hour after chemical dosing in a 96-well plate.NVS_ADME_hCYP3A5 is one of one assay component(s) measured or calculated from the NVS_ADME_hCYP3A5 assay. It is designed to make measurements of enzyme activity, a form of enzyme reporter, as detected with fluorescence intensity signals by Fluorescence technology.Data from the assay component NVS_ADME_hCYP3A5 was analyzed into 1 assay endpoint. This assay endpoint, NVS_ADME_hCYP3A5, was analyzed in the positive analysis fitting direction relative to Acetonitrile as the negative control and baseline of activity. Using a type of enzyme reporter, loss-of-signal activity can be used to understand changes in the enzymatic activity as they relate to the gene CYP3A5. Furthermore, this assay endpoint can be referred to as a primary readout, because this assay has produced multiple assay endpoints where this one serves a enzymatic activity function. To generalize the intended target to other relatable targets, this assay endpoint is annotated to the cyp intended target family, where the subfamily is xenobiotic metabolism.
Binding assays used specific radioligands (tritiated, iodinated) with non-radioactive competitive displacement ligands in agonist or antagonist protocols (as indicated) and various reference compounds and inhibitors to titrate specific binding to receptors and transporters. Most enzyme assays (CYPs, kinases, phosphatases, proteases, HDACs) used recombinant protein and specific substrates (fluorescence mostly, some colorimetric and radioactive) and inhibitors, followed by a biochemical separation of substrate and product. All assays for the biochemical HTS were initially run in duplicate at a single concentration (10 uM for CYP450 assays and 25 uM for all others). […]

human CYP3A5, CYP3A5 (gene 1577), sequence (P20815 whole entry, looked up): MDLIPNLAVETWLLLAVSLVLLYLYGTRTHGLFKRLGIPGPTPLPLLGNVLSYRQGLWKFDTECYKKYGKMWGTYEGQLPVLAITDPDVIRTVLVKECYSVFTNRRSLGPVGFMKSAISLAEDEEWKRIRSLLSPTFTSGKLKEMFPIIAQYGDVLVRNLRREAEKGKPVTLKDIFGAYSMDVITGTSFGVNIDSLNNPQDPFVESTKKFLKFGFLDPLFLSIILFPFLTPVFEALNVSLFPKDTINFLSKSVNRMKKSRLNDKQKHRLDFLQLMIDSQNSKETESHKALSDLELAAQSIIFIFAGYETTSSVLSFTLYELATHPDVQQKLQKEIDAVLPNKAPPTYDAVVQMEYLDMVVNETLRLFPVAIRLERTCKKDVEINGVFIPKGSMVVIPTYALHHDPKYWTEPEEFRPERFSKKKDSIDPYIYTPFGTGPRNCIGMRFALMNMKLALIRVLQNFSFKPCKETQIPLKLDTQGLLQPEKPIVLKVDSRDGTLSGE

| SMILES | AC50 | outcome |
| --- | --- | --- |
| COP(=S)(OC)Oc1ccc(Sc2ccc(OP(=S)(OC)OC)cc2)cc1 | 13.5 µM (active) |  |
| Clc1ccc(C2(Cn3cncn3)CC(Br)CO2)c(Cl)c1 (stereo not drawn) | 0.557 µM (active) |  |
| COC(=O)Nc1cccc(OC(=O)Nc2cccc(C)c2)c1 |  | inactive |
